High-throughput results (PubChem BioAssay)
A selection: hits, their analogues and other compounds. The true share with any hit is near 3.9%.
CCHF vOTU inh = CCHFV vOTU protease inhibition; 370,000 tested, 0.55% active; inhibition, % at 11.5 µM; Pep-AMC fluorescence; AID 651958; in the data active means inhibition above about 30%; further: 0% = vehicle wells with enzyme and 100% = no enzyme wells
BoNT-A LC inh2 = BoNT A light chain protease inhibition. multiplex microsphere protease substrate cleavage, flow cytometry. 360,000 tested, 0.17% active. inhibition, % at 10 µM. AID 588499; further: plate controls were buffer without enzyme for full effect and enzyme alone for no effect
BoNT F protease = BoNT F light chain protease inhibition; Multiplex microsphere protease cleavage assay, flow cytometry; inhibition, % at 10 µM; 360,000 tested, 0.22% active; AID 588497; in the data active means inhibition above about 35%, passing the limit was not always enough; inconclusive means no clear call, values can overlap the other calls; further: plate controls were buffer without enzyme for full effect and enzyme alone for no effect
Bead autofluor = compound fluorescence in toxin protease inhibitor counterscreen | compound autofluorescence counterscreen, microsphere flow cytometry; hits give high values | fluorescence intensity (test concentration not listed) | 360,000 tested, 3.1% active | AID 624483; in the data active means fluorescence intensity above about 16000; inconclusive means no clear call, values can overlap the other calls
3CLpro inhibitor = SARS-CoV 3CLpro protease inhibition | inhibition, % at 6 µM | recombinant SARS-CoV 3CLpro, quenched FRET peptide cleavage | 290,000 tested, 0.14% active; in the data active means inhibition above about 12%
Anthrax LF prot = inhibitors of Bacillus anthracis lethal factor protease | 360,000 tested, 0.12% active | P15917 | inhibition, % at 10 µM | multiplex microsphere protease cleavage assay, LF; further: plate controls were buffer without enzyme for full effect and enzyme alone for no effect
Target sequence (P15917 whole entry, looked up): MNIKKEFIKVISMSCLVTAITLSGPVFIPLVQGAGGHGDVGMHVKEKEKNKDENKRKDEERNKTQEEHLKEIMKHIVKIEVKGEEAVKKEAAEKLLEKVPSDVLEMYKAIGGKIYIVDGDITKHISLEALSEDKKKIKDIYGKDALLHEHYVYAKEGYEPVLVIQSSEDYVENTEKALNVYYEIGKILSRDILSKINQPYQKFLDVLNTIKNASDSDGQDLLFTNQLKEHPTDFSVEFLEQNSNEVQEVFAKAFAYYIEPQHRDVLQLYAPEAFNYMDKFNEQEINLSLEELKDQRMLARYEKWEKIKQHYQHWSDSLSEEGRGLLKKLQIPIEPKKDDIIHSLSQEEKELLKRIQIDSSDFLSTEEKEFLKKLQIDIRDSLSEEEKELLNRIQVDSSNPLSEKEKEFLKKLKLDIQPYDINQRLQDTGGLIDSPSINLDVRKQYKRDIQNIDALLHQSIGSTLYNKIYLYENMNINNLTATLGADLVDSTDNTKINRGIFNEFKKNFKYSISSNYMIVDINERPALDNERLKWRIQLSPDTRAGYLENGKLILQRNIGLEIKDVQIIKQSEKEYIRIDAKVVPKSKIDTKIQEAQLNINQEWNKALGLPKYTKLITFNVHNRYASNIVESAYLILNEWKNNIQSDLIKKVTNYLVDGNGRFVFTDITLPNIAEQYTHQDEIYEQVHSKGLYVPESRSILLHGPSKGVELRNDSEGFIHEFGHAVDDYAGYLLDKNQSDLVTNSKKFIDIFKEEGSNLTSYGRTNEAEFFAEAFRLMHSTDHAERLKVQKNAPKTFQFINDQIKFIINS
Active calls of the source: *; ? = inconclusive; . = no result shown. Unless noted, no stated cut-off is given here; in the data, active means inhibition above about 30%; inconclusive means no clear call, values can overlap the other calls; inactive means below that.

SMILES	CCHF vOTU inh	BoNT-A LC inh2	BoNT F protease	Bead autofluor	3CLpro inhibitor	Anthrax LF prot
COc1ccc(C2CC(c3ccccc3)=NN2S(=O)(=O)c2ccc(C)cc2)c(OC)c1 (centres undefined)	7	1	30	20530*	0	20
CC1=CC(=C2C(=O)NC(=O)NC2=O)C=C(C(F)(F)F)N1C(C)C	7	3	3	21183*	0	-13
CCCCC(=O)Nc1sc2c(c1-c1nc3ccccc3s1)CCN(C(C)=O)C2	.	.	.	.	5	.
CCCCCc1nnc(N)s1	-3	-1	-1	16328*	4	-4
Cc1ccc(CN(C)C(=O)CCNS(=O)(=O)c2ccccc2)o1	-5	0	-4	5516	.	0
COc1ccc(/C=N/Nc2nnc(-c3ncc[nH]3)c3ccccc23)cc1	.	-1	1	21400*	-3	1
CN(Cc1ccccc1)Cc1c(F)cccc1F	-5	-2	3	22850*	-3	-6
Cn1nccc1-c1coc2c(C(=O)NCc3ccccc3)cccc12	-9	0	3	3536	.	-10
CCC1C(=O)N=C(SCC(=O)Nc2cccc3ccccc23)NC1=O (centres undefined)	4	-1	-3	10345	-2	9
C=CCN1[C@H](C)COc2cccc(F)c2S1(=O)=O	9	.	.	.	.	.
Cn1c(SCC(=O)Nc2nc3c(s2)CCCC3)nnc1-c1ccccc1	-12	-1	-2	20299*	4	-6
CC1CCCCN1C(=O)CSc1nc2ccsc2c(=O)n1Cc1ccccn1 (centres undefined)	-5	-1	-2	19850*	-2	1
Cc1ccc(S(=O)(=O)Nc2ccc3c(c2)C(=O)N([C@@H](C)CO)C[C@@H](C)[C@@H](CN(C)CC2CC2)OCCCC[C@@H](C)O3)cc1	-9	0	-3	3629	.	9
Cc1nc(C(F)(F)F)ccc1C(=O)N1CCC1(C)C(=O)NS(=O)(=O)c1ccc2c(c1)CCO2 (centres undefined)	10	-1	-3	3935	.	-8
O=C1CC(N2CCN(c3cccc(C(F)(F)F)c3)CC2)C(=O)N1c1ccc(F)cc1 (centres undefined)	15	0	-2	22486*	-1	-5
Cc1ccc(NC(=S)N2CCC(N(C)CC3CCCO3)CC2)c(C)c1 (centres undefined)	-6	10	12	19642*	3	2
O=C1CCCC(O)=C1N=Nc1c(Cl)cc(C(F)(F)F)cc1Cl	6	4	?	2889	4	83*
CN(C)C(=C(C#N)C#N)N1CCN(c2ccc(Cl)c(Cl)c2)CC1	-5	1	-1	20347*	2	-5
COc1ccc(Cn2c(=O)oc3ccccc32)cc1OC	-5	-1	-4	3084	.	-6
Cc1ccc(C(=O)NNC(=O)c2cc(OCC(F)(F)F)ccc2OCC(F)(F)F)cc1	12	?	-9	21489*	1	-2
CN1CCCN(S(=O)(=O)c2ccc(O)c(C(=O)O)c2)CC1	-6	0	-4	3161	0	5
Nc1n[nH]c(C2CCCCC2)n1	2	0	-1	4027	2	-3
Cc1c(C(=O)N2CCN(S(C)(=O)=O)CC2)oc2ccccc12	-10	0	0	20670*	2	1
CCOc1ccccc1CN1CCCC(C(=O)Nc2cccc(-n3cccn3)c2)C1 (centres undefined)	11	0	9	5813	-4	-2
COc1ccc(CC2c3cc(OC)c(OC)cc3CCN2C)cc1OC (centres undefined)	-8	0	-5	4821	0	-5
SMILES	CCHF vOTU inh	BoNT-A LC inh2	BoNT F protease	Bead autofluor	3CLpro inhibitor	Anthrax LF prot
CCn1c(COc2ccc(Cl)c(C)c2)nnc1SCC(=O)N1CCCC1	-10	?	-2	20792*	2	-1
Cn1c(C(O)c2ccccc2F)nc(Cl)c1Cl (centres undefined)	-5	0	0	22133*	-3	-2
CC(NC(=O)[C@H](C)NC(=O)[C@@H]1CSC2c3ccccc3C(=O)N21)c1ccccc1 (some centres undefined)	2	-1	-5	5667	-4	-2
CCCCCCOc1ccc(CN2CCN(C)CC2)cc1	-7	?	-4	24568*	-1	-2
COCCNC(=O)COc1cccc2c1OC(C)(C)C2	-7	-2	-5	6165	2	-8
C=CCSc1nc2sc3c(c2c(=O)n1-c1ccc(C)cc1)CCN(C)C3	-27	36*	-5	4217	-1	1
CC(C)CC(N)c1csc(Nc2ncccn2)n1 (centres undefined)	-8	0	-4	4017	.	-6
Cc1c(N=C2C=C(Br)C(=O)C(Br)=C2)c(=O)n(-c2ccccc2)n1C	20	1	-20	3667	4	-14
O=C(c1ccccc1)c1cnc(Nc2ccccc2Cl)s1	.	4	-3	21405*	2	-5
Brc1ccc(-c2nc(-c3ccccc3)no2)o1	-7	2	2	22544*	-1	-1
COC(=O)c1ccc(-c2ccc3c(c2)[C@]2(CCC[C@@H](O)[C@@H]2NC(=O)CCc2ccccc2)C(=O)N3Cc2ccccc2)cc1	-14	.	.	.	.	.
O=C(NCc1ccc(Cl)cc1)c1cc(-c2cccs2)on1	0	7	6	16902*	0	-8
Cc1nnc(NC(=O)CSc2ncnc3scc(-c4ccccc4)c23)s1	-2	?	4	21836*	-1	-2
COc1ccc(N2C(=O)CCC2=O)c(OC)c1	-8	0	-3	4042	-3	1
Cc1cccc2[nH]c3c(N4CCN(C(=O)c5ccco5)CC4)ncnc3c12	.	-3	-8	24618*	-5	-3
Cc1cccc(NC(=S)NCc2cccs2)c1C	2	1	12	4115	6	0
COc1cc2nc(C)sc2cc1SC	-8	1	10	9335	-3	2
CCOc1cc(CNn2nnnc2N)ccc1OCC(=O)NC(C)(C)C	-5	-2	-4	16985*	-2	0
CC(C)C(NC(=O)c1ccc(C(C)(C)C)cc1)C(=O)Nc1cccc(S(N)(=O)=O)c1 (centres undefined)	5	0	-1	4574	-1	-1
CC1CCN(C(=O)C2CCC(C)(C(=O)O)C2(C)C)CC1 (centres undefined)	-5	-1	-4	2428	4	-1
Cc1ccc2[nH]c(=O)c(CN(Cc3ccco3)S(=O)(=O)c3c(C)ccc4nsnc34)cc2c1	-9	0	-8	9615	5	-6
COc1ccc(OC)c(NC(=O)COC(=O)/C=C/c2ccc(Cl)cc2)c1	5	0	-8	9079	-2	2
CCN(CC)CCN1C(=O)c2oc3ccccc3c(=O)c2C1c1ccc(F)cc1 (centres undefined)	-6	-2	-3	21092*	1	-4
